Bioassay records as filed in PubChem BioAssay.
A selection: hits, their analogues and other compounds. The true share with any hit is near 2.4%.
D2 ag-1 – HTS Assay for Allosteric Agonists of the Human D2 Dopamine Receptor: Primary Screen for Agonists; D(2) dopamine receptor (Homo sapiens), P14416; activation, % at 2 µM; HEK293 T-REx D2 cells, calcium flux agonist mode; actives 0.53% (n = 340,000);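 active = activation over 3 SD above normal in the single-dose calcium agonist read, cut at about 30% in these data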; note: 0% is about no effect
Target sequence (P14416 whole entry, looked up): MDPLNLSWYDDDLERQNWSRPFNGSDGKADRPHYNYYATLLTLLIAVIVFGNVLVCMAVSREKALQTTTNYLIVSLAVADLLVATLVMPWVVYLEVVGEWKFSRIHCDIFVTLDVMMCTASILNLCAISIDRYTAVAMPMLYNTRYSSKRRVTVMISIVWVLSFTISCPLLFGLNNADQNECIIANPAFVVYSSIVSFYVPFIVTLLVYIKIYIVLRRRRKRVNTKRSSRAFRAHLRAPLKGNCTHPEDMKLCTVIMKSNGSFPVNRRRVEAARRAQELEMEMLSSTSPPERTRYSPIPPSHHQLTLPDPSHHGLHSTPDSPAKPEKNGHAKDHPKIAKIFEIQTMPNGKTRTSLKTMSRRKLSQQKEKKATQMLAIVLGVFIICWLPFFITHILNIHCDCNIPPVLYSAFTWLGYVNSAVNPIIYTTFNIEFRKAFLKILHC
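Agonism is scored from calcium flux in a force-coupled, inducible HEK293 cell line expressing D2, read kinetically for 180 s after compound addition against dopamine controls.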
D2 PAM-1 – Beta-Arrestin HTS for Positive Allosteric Modulators of the Human D2 Dopamine Receptor: Potentiators | DiscoveRx D2 beta-arrestin cells, luminescence, 90 min; 100% = 57 uM dopamine signal | actives 0.23% (n = 360,000) | potentiation, % (concentration not given with the values); in the data active = potentiation above about 50%; inconclusive = mostly about 30% to 49%
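PathHunter beta-arrestin assay in DiscoveRx D2 cells. Compounds were added with an EC20 of dopamine (50 nM final) for 90 min at 37 deg C. Luminescence was read 1 h after detection reagent, with 57 uM dopamine as the EC100 control.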
D2 antag – HTS Assay for Allosteric Antagonists of the Human D2 Dopamine Receptor: Primary Screen for Antagonists | actives 2% (n = 340,000) | HEK293 TREx D2 cells, calcium flux, dopamine EC80 | inhibition, % at 10 µM; in the data active = inhibition above about 30%; inactive = below that, where a call was filed; note: 0% is about no effect
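Inhibition of EC80 dopamine-driven calcium flux, recorded kinetically, defines activity here; cells are a tetracycline-induced HEK293 T-REx line expressing force-coupled D2.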
D2 PAM-2 – HTS Assay for Positive Allosteric Modulators of the Human D2 Dopamine Receptor: Primary Screen for Potentiators | D(2) dopamine receptor (Homo sapiens), P14416 | actives 0.34% (n = 340,000) | potentiation, % at 10 µM | HEK293 T-REx D2, calcium flux, EC20 dopamine potentiation | AID 485347, 2010;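 active = potentiation over 3 SD above the plate norm, cut at about 30% in these data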; note: 0% is about no effect
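Cells plated with tetracycline inducer and held overnight at 30 C; calcium dye loaded 30–90 min at room temperature; baseline taken, compound added and read 180 s; EC20 dopamine then added and read 180 s.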
D2 ag-2 – Beta-Arrestin HTS for Positive Allosteric Modulators of the Human D2 Dopamine Receptor: Agonists | actives 0.084% (n = 360,000) | activation, % (test concentration not listed) | AID 624465, 2012 | DiscoveRx PathHunter D2 beta-arrestin, luminescence, 90 min; 100% = 57 uM dopamine signal | D(2) dopamine receptor (Homo sapiens), P14416; in the data active = activation above about 40%; inconclusive = between about 15% and that limit
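Agonist mode: compounds alone added to overnight-plated D2 PathHunter cells for 90 min at 37 C, with 57 uM final dopamine (EC100) defining full response. Beta-arrestin recruitment detected by chemiluminescent reagent, read after 1 h at ambient temperature.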
* marks the source's active call; other numbers are inactive results.

Results for O=C1CCN(Cc2ccccc2)CCN1[C@H](COc1ccccc1)Cc1ccccc1 ?
D2 ag-1: 7.5; D2 PAM-1: -5.4; D2 antag: -2.7; D2 PAM-2: 6.2; D2 ag-2: 7.9

How did COc1ccccc1/C=C/C(=O)NCC(=O)N/N=C/c1cc(Br)ccc1OC do in these assays?
D2 ag-1: 0.2; D2 PAM-1: -11.8; D2 antag: 64.2*; D2 PAM-2: -9.7; D2 ag-2: -0.9

How did Cc1ccc(Sc2ccc(CN3CCCC3)cc2[N+](=O)[O-])cc1 do in these assays?
D2 ag-1: 1.2; D2 PAM-1: -12.1; D2 antag: 36.4*; D2 PAM-2: -15.0; D2 ag-2: 1.0

What do the screens show for `Cc1nnc(N/N=C/c2cccc(C(F)(F)F)c2)n1N`?
D2 ag-1: 19.1; D2 PAM-1: -3.1; D2 antag: -17.0; D2 PAM-2: -7.9; D2 ag-2: 0.2

How did CCCN1CCCc2cc(CN)ccc21 do in these assays?
D2 ag-1: -0.1; D2 PAM-1: 50.4*; D2 antag: 9.0; D2 PAM-2: -8.8; D2 ag-2: 3.6

What do the screens show for `CCn1nnnc1-c1ccc(OC)c(S(=O)(=O)Nc2ccc(C)c(C)c2)c1`?
D2 ag-1: -0.1; D2 PAM-1: -19.4; D2 antag: -17.9; D2 PAM-2: -1.9; D2 ag-2: 2.1

Results for COc1cc(OC)c(NC(=O)N2CCC(CN3CCCC3)CC2)cc1Cl ?
D2 PAM-2: -0.1

Results for COc1cc2c(C(=O)N3CCN(c4cccc(C)c4)C(C)C3)cn(CC(C)C)c(=O)c2cc1OC (stereo not given) ?
D2 ag-1: 0.4; D2 PAM-2: 3.0

How did COc1ccc(Br)cc1/C=C/C(=O)Nc1ccc2ccccc2c1 do in these assays?
D2 ag-1: -0.2; D2 PAM-1: -9.3; D2 antag: -21.6; D2 PAM-2: -19.3; D2 ag-2: -0.5

What do the screens show for `COc1ccccc1/C=C\C(=O)NCC(=O)N/N=C/c1cccc(OC)c1O`?
D2 ag-1: -0.8; D2 PAM-1: -35.0; D2 antag: 49.5*; D2 PAM-2: -22.9; D2 ag-2: -0.2

How did CCCCCCn1c(COc2ccccc2F)nnc1SCC(=O)c1c(N)n(C)c(=O)n(C)c1=O do in these assays?
D2 ag-1: -1.3; D2 antag: -7.1; D2 PAM-2: 31.6*

Results for CCOC(=O)c1cc2occc2n1Cc1ccc(F)cc1 ?
D2 ag-1: 0.4; D2 PAM-1: -5.4; D2 antag: 34.2*; D2 PAM-2: -13.5; D2 ag-2: -3.6

What do the screens show for `COc1ccc(Cn2c3nc4ccccc4nc3c3c(=O)n(Cc4ccco4)c(C)nc32)cc1`?
D2 ag-1: 1.1; D2 antag: 33.4*; D2 PAM-2: -3.7

Results for CCOc1ccc(C(=O)Nc2ccc3c(c2)OCCO3)cc1OC ?
D2 ag-1: 0.0; D2 PAM-1: -6.0; D2 antag: 2.8; D2 PAM-2: -0.3; D2 ag-2: -1.7

How did O=C(CSc1n[nH]c(-c2ccco2)n1)Nc1ccccc1Cl do in these assays?
D2 ag-1: 0.2; D2 PAM-1: -2.1; D2 antag: 30.3*; D2 PAM-2: 8.4; D2 ag-2: -4.0

Results for COc1ccc(C(=O)n2nc(-c3ccco3)nc2NCc2cccs2)cc1OC ?
D2 ag-1: 5.1; D2 PAM-2: 17.1

Results for CC(=O)OC1C(N2CCCCC2)c2c(ccc(/C=C/C(=O)N3CCCCC3)c2O)OC1(C)C (stereo not given) ?
D2 ag-1: 0.4; D2 PAM-1: 1.1; D2 antag: 30.4*; D2 PAM-2: 4.5; D2 ag-2: 1.1

How did C=CCc1ccc(OCCOCCN(C)C)c(OC)c1 do in these assays?
D2 ag-1: -0.4; D2 PAM-1: -26.0; D2 antag: 5.0; D2 PAM-2: 30.7*; D2 ag-2: -0.1

How did Cc1ccc(SCCC(=O)NC(C)(C)C)cc1 do in these assays?
D2 ag-1: 0.2; D2 PAM-1: -7.1; D2 antag: -0.8; D2 PAM-2: 12.1; D2 ag-2: -2.2

What do the screens show for `COc1ccc(/C=C2\CCCC3C2=NN(C(=O)CSc2ncn[nH]2)C3c2ccc(OC)cc2)cc1` (stereo not given)?
D2 ag-1: -0.3; D2 PAM-1: -8.5; D2 antag: 4.5; D2 PAM-2: -16.4; D2 ag-2: 6.1

How did Cc1ccc(NC(=O)CN(C)C(=O)Cn2c(=O)oc3ccccc32)cc1 do in these assays?
D2 ag-1: 0.8; D2 PAM-1: -12.2; D2 antag: -2.1; D2 PAM-2: 6.5; D2 ag-2: 2.1

Results for Cc1cccc(N2CCN(C(=O)C3CCN(S(=O)(=O)c4ccc5c(c4)oc(=O)n5C)CC3)CC2)c1C ?
D2 ag-1: 0.5; D2 PAM-2: 2.9

What do the screens show for `Cc1ccc(-c2nn(-c3cccc(F)c3)cc2CN(Cc2nccn2C)C(C)C)o1`?
D2 ag-1: -0.8; D2 PAM-1: -18.0; D2 antag: 2.5; D2 PAM-2: -15.1; D2 ag-2: -4.3

How did Cc1c(N=c2scc(-c3ccccc3)n2CCO)c(=O)n(-c2ccccc2)n1C do in these assays?
D2 ag-1: 23.7; D2 PAM-1: -4.6; D2 antag: 0.5; D2 PAM-2: -4.3; D2 ag-2: 0.5

How did CCc1nc2c(c(=O)c3ccccc3n2C)c(=O)n1C1CCCCCC1 do in these assays?
D2 ag-1: 58.5*; D2 PAM-1: -13.1; D2 antag: 24.8; D2 PAM-2: -9.8; D2 ag-2: -1.0

How did O=C(Cn1cnc2onc(-c3ccc(F)cc3)c2c1=O)N1CCN(c2ccc(F)cc2)CC1 do in these assays?
D2 ag-1: 0.4; D2 PAM-2: 3.5

What do the screens show for `COc1ccc(NC(=O)CN2CCN(C(=O)c3ccco3)CC2)c(OC)c1`?
D2 ag-1: 39.0*; D2 PAM-1: 3.8; D2 antag: -8.9; D2 PAM-2: -8.6; D2 ag-2: 10.0

Results for CC(=O)Nc1ccc(-c2csc(NC(=O)CC(NC(C)=O)c3ccccc3)n2)cc1 (stereo not given) ?
D2 ag-1: 0.4; D2 PAM-1: 2.4; D2 antag: 3.5; D2 PAM-2: 36.1*; D2 ag-2: 0.3

How did O=C(O)CCC(=O)N1CCN(Cc2ccc3c(c2)OCO3)CC1 do in these assays?
D2 ag-1: 4.6; D2 PAM-1: 0.0; D2 antag: 9.1; D2 PAM-2: 6.8; D2 ag-2: -4.7

Results for CCSc1oc(-c2ccco2)nc1S(=O)(=O)c1ccc(C)cc1 ?
D2 ag-1: -1.4; D2 PAM-1: -8.0; D2 antag: -2.2; D2 PAM-2: 33.6*; D2 ag-2: -4.2

How did Cc1cc(C)c(S(=O)(=O)N2CCN(C(=O)N3CCCCC3)CC2)c(C)c1 do in these assays?
D2 ag-1: -0.4; D2 PAM-1: 0.6; D2 antag: -0.4; D2 PAM-2: 6.8; D2 ag-2: -2.5

What do the screens show for `CCOC(=O)C1CCN(CCCSc2ccc(Cl)cc2)CC1`?
D2 ag-1: 0.5; D2 PAM-1: -27.0; D2 antag: 46.1*; D2 PAM-2: -21.2; D2 ag-2: -1.6
